Screening results from PubChem BioAssay.
An excerpt weighted towards active compounds, which were near 19% of everything screened.
TDP1 cell CPT: DT40-hTDP1 cell growth loss with CPT. chicken DT40 Tdp1-/-;hTDP1 cells + 20 nM CPT, ATP luminescence, 48 h. Potency, µM (titrated, usually from 46.2 µM), without a hit: at the top dose activity change, negative = growth inhibition, actives largely listed as inhibitors. actives 12% (n = 420,000). AID 686979; note: potency is the fitted concentration of half-maximal effect; nearly all actives have a fitted effect of over 55% in size
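Cell growth measured by CellTiter-Glo luminescence after a minimum 48 h, 37 C compound exposure with 20 nM CPT in Tdp1-knockout DT40 cells stably expressing hTDP1, seeded 400/well; qHTS titration format.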
HT1080 IDH1KD tx: HT-1080 IDH1 knockdown cell toxicity (counter line). actives 2% (n = 360,000). Potency, µM (top dose mostly 46.1 µM), for inactives: at the highest dose activity, negative = toxicity, hits mostly cytotoxic. HT-1080 IDH1 knockdown viability, ATP luminescence, 48 h;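 note: potency is the fitted concentration of half-maximal effect; 0% = DMSO wells and -100% = cell-free medium wells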
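After a 2 h attachment period, IDH1KD HT-1080 cells took pin-transferred compound for 48 h at 37 °C; ATP-based luminescence after 10 min room-temperature reagent incubation reported viability.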
DT40 TDP1 no CPT: qHTS for Inhibitors of human tyrosyl-DNA phosphodiesterase 1 (TDP1): qHTS in cells in absence of CPT; AID 686978, 2013; Potency, µM (doses to about 46.2 µM), inactives show top-dose activity change, negative = growth inhibition, actives largely listed as inhibitors; actives 15% (n = 420,000); DT40 Tdp1-/- hTDP1 cells, no CPT, ATP luminescence, 48 h; note: potency is the fitted concentration of half-maximal effect; nearly all actives have a fitted effect of over 55% in size
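Cells were dispensed at 400 per well, compounds added by pin tool, plates incubated ≥48 hr at 37 °C, then CellTiter-Glo added for 30 min at room temperature before luminescence reading. Line: DT40 Tdp1-/- complemented with hTDP1; camptothecin omitted.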
IL1B secr inh: inflammasome signaling inhibition, IL-1 beta readout. THP-1 LPS/ATP IL-1B secretion, AlphaLISA, 16 h; hits give low values. activity change, % at 57.5 µM. actives 4.7% (n = 360,000). AID 743279; in the data active = activity change below about -50%; inconclusive = mostly about -30% to -49%
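THP-1 cells pretreated 1 hr with compounds (up to 57.5 uM final), then stimulated with LPS (250 ng/mL final) plus ATP (1.25 mM final); secreted IL-1B measured by AlphaLISA after 16 hr, decreased signal indicating inhibition.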
HT1080NT lethal: kills 2HG-producing HT-1080-NT fibrosarcoma cells. HT-1080-NT fibrosarcoma viability, CellTiter-Glo ATP luminescence, 48 h. Potency, µM (top dose mostly 46.1 µM), inactives show top-dose activity, negative = less viability, most hits filed as cytotoxic. actives 1.6% (n = 360,000);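 note: NT is the 2HG producing partner of a matched IDH1 knockdown line; potency is the fitted concentration of half-maximal effect; 0% = DMSO-treated cells and -100% = media-only wells without cells; nearly all actives have a fitted effect of over 55% in size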
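HT-1080-NT; 750 cells/well; 5% FBS RPMI; 48 h compound, 37 degrees C; CellTiter-Glo luminescence; curve fitting and curve-class assignment.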
* = called active by the depositor; ? = inconclusive; . = not tested or not shown; [ ] = dose if it differs, or a comment. Unless noted, calls come from the whole dose curve; as a rule, active = well fitted curve in the direction sought with a large enough effect; inconclusive = small, poorly fitted or top-dose-only effect, or another doubt; inactive = no such curve, though single readings can be large; an effect the other way counts as inactive or inconclusive. Unless noted, % is set by controls: 0 for no effect and ±100 for the full control effect.

SMILES | TDP1 cell CPT | HT1080 IDH1KD tx | DT40 TDP1 no CPT | IL1B secr inh | HT1080NT lethal
CN1CCN(c2ccc(-c3cc(NC=O)c4ncc(-c5ccccc5)n4c3)cc2)CC1 | 20.6µM* | ? | 16.4µM* | -7.0 | ?
CCc1ccccc1NC(=O)CC(c1ccc(F)cc1)N1Cc2ccccc2C1=O (configuration not stated) | 23.1µM* | . | 23.1µM* | . | .
COc1cccc(CNC(=O)c2oc3ccc4c(c3c2C)C(=O)CC(C)(C)O4)c1OC | ? | . | 16.4µM* | . | .
CN(C)S(=O)(=O)c1ccc2c(c1)N(CC(=O)Nc1ccc(OC(F)(F)F)cc1)C(=O)CS2 | 16.4µM* | . | ? | . | .
O=S(=O)(c1ccc(F)cc1)N1CCN(CCOc2ccccc2)CC1 | -1.1% | -1.7% | -11.9% | -15.4 | 1.9%
CCC(=O)N1CCCc2cc(S(=O)(=O)N3CCN(c4ccccn4)CC3)ccc21 | ? | -15.9% | 20.6µM* | -15.6 | -7.6%
Cc1n[nH]c(=O)n(N=Cc2cccs2)c1=O | -2.4% | -0.1% | 0.3% | -7.3 | 2.3%
CSc1ncc(CN2CCC(C(=O)Nc3cccc(-c4cscn4)c3)CC2)cn1 | ? | -8.1% | ? | ? | -2.7%
CC1(Br)C(Sc2ccccc2[N+](=O)[O-])=Nc2ccccc21 (configuration not stated) | 20.6µM* | ? | 23.1µM* | 13.6 | 6.51µM*
Cc1csc(NC(=O)c2cccc(S(=O)(=O)N3CCN(C)CC3)c2)n1 | ? | -6.4% | ? | 35.5 | 1.6%
Cc1cc(C)n2nc(C(=O)N/N=C/c3cccs3)nc2n1 | -5.5% | 19.0% | -1.2% | -1.6 | 27.6%
Cc1ccc(C)c(N2CCN(C(=O)c3ccc4c(=O)n5c(nc4c3)CCCCC5)CC2)c1 | 16.4µM* | -14.2% | 16.4µM* | ? | -17.0%
CC(C)CCNC(=O)COc1ccc(N(C)S(=O)(=O)c2ccc(F)cc2)cc1 | ? | -4.3% | ? | -4.9 | -1.8%
CCN1CCN(c2cc3c(cc2F)c(=O)c(S(=O)(=O)c2ccccc2)cn3C)CC1 | -3.7% | 4.1% | 4.0% | 55.6 | 4.8%
Cc1nc2ccccc2n1S(=O)(=O)c1cc(C(=O)O)ccc1Cl | 4.2% | 4.1% | 7.9% | 10.7 | 9.6%
CCOc1ccc(/C=C2\SC(=S)N(CC(=O)Nc3ccccn3)C2=O)cc1 | ? | 4.0% | -0.4% | 12.0 | 5.3%
CCOC(=O)C1=C[C@@H](C(C)C)N(S(=O)(=O)c2ccc(C)cc2)[C@H]1c1ccccc1F | ? | -19.1% | ? | -2.7 | -0.5%
CN(Cc1ccco1)c1ncnc2ccc(-c3ccoc3)cc12 | 18.4µM* | . | ? | . | .
CCN(CC(=O)Nc1c(F)cccc1F)C(=O)c1nc2nc(C)cc(C)n2n1 | 3.7% | -0.1% | 3.3% | -3.5 | -8.7%
CCNc1ncc2nc(-c3cn(C)c4ccccc34)c(=O)n(Cc3cccs3)c2n1 | -26.0% | . | -7.1% | . | .
CSc1cccc(NC(=O)C2CCCN(C(=O)c3cnn(-c4ccc(F)cc4)c3-n3cccc3)C2)c1 (configuration not stated) | 18.4µM* | . | 16.4µM* | . | .
COc1ccc(NC(=O)c2cc(C3CCCCN3C(=O)c3ccccc3)on2)c(C)c1 (configuration not stated) | 18.4µM* | -11.4% | 9.2µM* | 11.0 | -6.4%
CCN(C(=O)/C=C/c1ccccc1)C1CCCCC1 | -0.8% | -5.1% | ? | ? | 1.7%
Cc1c(Cl)cccc1NC(=S)NNS(=O)(=O)c1ccc([N+](=O)[O-])cc1 | 5.5% | 15.7% | 3.4% | 12.0 | 5.2%
COCCN(Cc1cc2cc3c(cc2nc1Cl)OCO3)C(=O)Nc1ccc(OC)cc1 | ? | 9.5% | 10.3µM* | 13.0 | 7.7%
SMILES | TDP1 cell CPT | HT1080 IDH1KD tx | DT40 TDP1 no CPT | IL1B secr inh | HT1080NT lethal
CCOc1ccccc1O[C@H](c1ccccc1)[C@H]1CNCCO1 | 29.9µM* | -11.1% | 18.8µM* | -19.3 | -3.1%
COCCCNC(=O)C(=O)C1C(=O)Nc2ccccc21 (configuration not stated) | 14.6% | -4.9% | -14.1% | 2.0 | -1.0%
COc1ccc(C(=O)Nc2cccc3c2CCCC3)cc1 | 10.3µM* | ? | 5.8µM* | 3.8 | ?
CCOc1ccccc1C(=O)NCc1nc2cccnc2n1Cc1ccc(C)cc1 | 18.4µM* | . | 16.4µM* | . | .
Cc1nc(-c2cccc(NC(=O)Nc3ccc([N+](=O)[O-])cc3)c2)no1 | 5.17µM* | . | 4.61µM* | . | .
Cc1onc(-c2ccccc2Cl)c1C(=O)NC(=S)Nc1ccccc1C(N)=O | 25.9µM* | 12.7% | ? | 28.4 | 3.9%
O=C(Cc1ccc(Cl)cc1)Nc1ccccc1CO | -15.2% | 2.3% | -5.4% | 0.0 | 11.9%
Cc1ccc(Nc2nc(NCc3ccco3)c3ccccc3n2)cc1 | 2.59µM* | 23.1µM* | 2.59µM* | -108.7* | ?
O=C(O)CCCNS(=O)(=O)c1ccc(NCc2ccccc2)c(C(=O)O)c1 | 2.2% | 14.7% | 8.6% | -6.7 | 10.3%
O=C(Nc1cccc(C(=O)Nc2ccccc2F)c1)c1ccccc1 | ? | 0.9% | 23.1µM* | -11.3 | -4.9%
CCCc1cc(=O)[nH]c(SCC(=O)Nc2cc(S(=O)(=O)N3CCCCC3)ccc2Cl)n1 | -14.8% | 14.6µM* | 4.1% | 13.5 | 6.51µM*
CCc1ccc(-c2csc3[n+]2CCN3C(C)=O)cc1 | ? | -4.3% | 25.9µM* | -9.1 | -0.2%
COc1ccccc1CN1CCC(n2nccc2NC(=O)CCCc2ccccc2)CC1 | 14.6µM* | -20.9% | ? | ? | -20.0%
Cn1c(=O)c2c(nc(SCC(=O)Nc3ccccc3F)n2Cc2ccccc2F)n(C)c1=O | -26.8% | . | 2.91µM* | . | .
O=C(c1cc(C2CC2)nn1-c1ccccc1)N1CCN(S(=O)(=O)c2ccc(F)cc2)CC1 | -20.2% | -1.1% | ? | 4.1 | -4.4%
O=[N+]([O-])c1cc(Br)c2c(c1)CCN2 | 3.4% | -14.8% | -26.5% | 8.5 | -5.6%
